The record followed here is PubChem BioAssay (NCATS).

Inconclusive results are not listed. Values without a mark were called inactive. Active and inactive are the calls of the source. The call rests on the fitted dose curve; in most records, active means well fitted inhibition curve with a large enough effect; inconclusive means small, poorly fitted or top-dose-only effect; inactive means flat fitted curve, though single readings scatter.
Potency means the concentration at half of the fitted maximal effect.

This test deals with CP203. In words: qHTS profiling for inhibitors of Plasmodium falciparum proliferation (AID 504749). Further: nearly all actives have a fitted effect of over 60% in size.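 On activity, negative = inhibition: 0% = DMSO vehicle and full inhibition = artemisinin control.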 As to conditions: P. falciparum in erythrocytes, SYBR Green DNA, 72 h; series mostly up to 28.7 µM; activity, negative = inhibition: at the top concentration. The text has this:
NIH National Institute of Allergy and Infectious Diseases [NIAID] NIH Chemical Genomics Center [NCGC] MLPCN Grant: None Assay Provider: Xinzhuan Su, NIAID NCGC Assay Overview: Plasmodium falciparum is a virulent malarial parasite that kills 1-2 million people worldwide each year. Transmitted by mosquitoes, the sporozoite form of the parasite enters the blood stream to infect hepatocytes, where they become merozoites that infect red blood cells (erythrocytes). Within erythrocytes, merozoites begin a […] cycle of growth and division, after which the parasite is released to infect new red blood cells. Gametocytes, which form within erythrocytes as well, circulate in the bloodstream and are ingested by the mosquito, thereby completing the life cycle. To profile malarial isolates for differential chemical responses and to identify inhibitors of malarial growth, an assay that measures P. falciparum growth and replication within erythrocytes was employed. This assay uses a DNA binding fluorescent dye (SYBR Green) to detect parasite DNA following cell lysis. Because mature erythrocytes lack DNA, only Plasmodium-derived DNA is detected.
NCGC Assay Protocol Summary: The SYBR Green viability assay was adapted from a method described previously (Plouffe et al., 2008). For screening 3 ul culture medium was dispensed into 1536 well black clear bottom plates (Aurora Biotechnologies) using a Multidrop Combi (Thermo Fisher Scientific Inc.), 23 nL compounds in DMSO were added by a pin tool (Kalypsys), and 5 ul of erythrocytes infected with P. falciparum (0.3% parasitemia, 2.5% hematocrit final concentration) were added. The plates were incubated at 37 C in a humidified incubator in 5% CO2 for 72 h, and 2 ul lysis buffer (20 mM Tris HCl, 10 mM EDTA, 0.16% saponin, 1.6% triton X, 10X SYBR Green I supplied as 10,000X […] by Invitrogen) was added to each well. The plates were mixed for 25 sec with gentle shaking and incubated overnight at room temperature in the dark. The following morning, fluorescence intensity at 485(14) nm excitation and 535(25) nm emission wavelengths was measured on an EnVision (Perkin Elmer) plate reader. Plate reads were normalized relative to the control inhibitor (0.29 uM artemisinin) and vehicle (DMSO) wells present on each plate and then corrected by an algorithm using vehicle-only control plates at the beginning and end of the compound plate stack.
(Quantitative high-throughput screening tests each substance at several concentrations.)
For `NC(=O)c1ncn([C@@H]2O[C@H](CO)[C@@H](O)[C@H]2O)c1O`, the “activity, negative = inhibition” value is 13.6%.

Consider `CCCCNC(=O)NS(=O)(=O)c1ccc(C)cc1`, for which the “activity, negative = inhibition” value was 0.876%.

For the compound `C[C@H](CS)C(=O)N1CCC[C@H]1C(=O)O`, the “activity, negative = inhibition” value is 3.41%.

Take `NC(=O)c1cn(Cc2c(F)cccc2F)nn1`: the “activity, negative = inhibition” value was 6.44%.

Consider `CN1CCN(C2=Nc3ccccc3Oc3ccc(Cl)cc32)CC1`, for which the “activity, negative = inhibition” value was -8.46% [at 12.8 µM].

For `CCN(CC)CCOCCOC(=O)C1(c2ccccc2)CCCC1`, the Potency was 6.75 µM (active).

As to `CC(=O)[C@@]1(O)CC[C@H]2[C@@H]3CCC4=CC(=O)CC[C@]4(C)[C@H]3CC[C@@]21C`, the “activity, negative = inhibition” value is 1.76%.

For `CCN1CCC[C@H]1CNC(=O)c1c(O)c(Cl)cc(Cl)c1OC`, the “activity, negative = inhibition” value was 7.14%.

Regarding `Cc1cc(C)c(/C=C2\C(=O)Nc3ccccc32)[nH]1`, the “activity, negative = inhibition” value was -2.64%.

As to `CC(C(=O)O)c1ccc(CC2CCCC2=O)cc1` (stereo not given), the “activity, negative = inhibition” value was 0.513%.

`FC(F)(F)c1ccccc1-n1ccnc1`: the “activity, negative = inhibition” value was 18.2%.

In the case of `Brc1c(NC2=NCCN2)ccc2nccnc12`, the “activity, negative = inhibition” value was -10.7%.

Consider `CCCCNc1ccc(C(=O)OCCN(C)C)cc1`, for which the “activity, negative = inhibition” value was 17.7% [at 12.8 µM].

For the compound `OC(CCN1CCCCC1)(c1ccccc1)C1CCCCC1` (stereo not given), the “activity, negative = inhibition” value was -21.8%.

`CCN1CCc2nc(N)oc2CC1`: the “activity, negative = inhibition” value is -6.65%.

Regarding `C#CCN(C)CCCOc1ccc(Cl)cc1Cl`, the “activity, negative = inhibition” value was -7.6%.

Consider `CCCCCN(CCCCC)C(=O)C(CCC(=O)O)NC(=O)c1ccc(Cl)c(Cl)c1` (stereo not given), for which the “activity, negative = inhibition” value was 5.98%.

Take `CC[N+](C)(C)c1cccc(O)c1`: the “activity, negative = inhibition” value is 5.95% [at 12.8 µM].

As to `CN(C)CC/C=C1\c2ccccc2COc2ccccc21`, the Potency was 13.5 µM (active).

As for `O=C(O)CN(CCOCCOCCN(CC(=O)O)CC(=O)O)CC(=O)O`, the “activity, negative = inhibition” value is -2.34%.

In the case of `COc1cc2c(cc1OC)-c1cc(=Nc3c(C)cc(C)cc3C)n(C)c(=O)n1CC2`, the Potency was 7.57 µM (active).

`CN(C)C(=O)Oc1ccc[n+](C)c1`: the “activity, negative = inhibition” value was 7.56%.

In the case of `NC/C=C/C(=O)O`, the “activity, negative = inhibition” value is -6.13%.

Regarding `CCCN(CCC)CCc1cccc2c1CC(=O)N2`, the “activity, negative = inhibition” value is -1.2%.

As for `CN(C)CCN(Cc1cccs1)c1ccccn1`, the Potency is 12 µM (active).

`O=C1CC2(CCCC2)CC(=O)N1CCCCN1CCN(c2ncccn2)CC1`: the “activity, negative = inhibition” value is -2.26%.

Regarding `CCN(Cc1ccncc1)C(=O)C(CO)c1ccccc1` (stereo not given), the “activity, negative = inhibition” value was 3.12%.

For the compound `CCN(CC)CC(=O)Nc1c(C)cccc1C`, the “activity, negative = inhibition” value was 5.92%.

With `CC(=O)Oc1cc(C(C)C)c(OCCN(C)C)cc1C`, the “activity, negative = inhibition” value was -5.61% [at 12.8 µM].

Take `CC(N=C(NC#N)Nc1ccncc1)C(C)(C)C` (stereo not given): the “activity, negative = inhibition” value is 0.0898%.

Take `C[C@]12CCC(=O)C=C1CC[C@@H]1[C@@H]2CC[C@@]2(C)[C@H]1CC[C@]2(O)C(=O)CO`: the “activity, negative = inhibition” value is -0.135%.

On to `COC(=O)C1=C(C)NC(C)=C(C(=O)OC(C)(C)CN(C)CCC(c2ccccc2)c2ccccc2)C1c1cccc([N+](=O)[O-])c1` (stereo not given), for which the Potency is 4.26 µM (active).

Take `CN(C(=O)CCCOc1ccc2[nH]c(=O)ccc2c1)C1CCCCC1`: the “activity, negative = inhibition” value was -11%.

Take `CN1C[C@H](C(=O)N[C@]2(C)O[C@@]3(O)[C@@H]4CCCN4C(=O)[C@H](Cc4ccccc4)N3C2=O)C[C@@H]2c3cccc4[nH]cc(c34)C[C@H]21`: the Potency is 10.7 µM (active).

`NC(=Nc1ccccc1)Nc1ccccc1`: the “activity, negative = inhibition” value was -6.3%.

On to `CCn1cc(C(=O)O)c(=O)c2cc3c(cc21)OCO3`, for which the “activity, negative = inhibition” value is 8.09%.

Consider `CC(C)(Oc1ccc(CCNC(=O)c2ccc(Cl)cc2)cc1)C(=O)O`, for which the “activity, negative = inhibition” value is 0.447% [at 12.8 µM].

As to `Nc1nc(N)c2nc(-c3ccccc3)c(N)nc2n1`, the “activity, negative = inhibition” value is -0.23%.

Take `CC1=NS(=O)(=O)c2cc(Cl)ccc2N1`: the “activity, negative = inhibition” value is -7.29%.

As for `CN=C(NC#N)NCCSCc1nc[nH]c1C`, the “activity, negative = inhibition” value is 6.2%.
